Values joined by “and” are separate entries in the source; they are usually repeats but may differ in a detail not shown here. Equal values may be shown once. Unmarked numbers belong to inactive results. Records with an inconclusive call do not appear. A call without a number means that no potency is given here. Active and inactive are the calls of the source. Unless noted, the call rests on the fitted dose curve; in most records, active means well fitted curve in the direction sought with a large enough effect; inconclusive means small, poorly fitted or top-dose-only effect, or another doubt; inactive means no such curve, though single readings can be large; an effect the other way counts as inactive or inconclusive.
How the values were obtained:
[1] = S16 Schwann cell viability assay (CellTiter-Glo assay) (AID 624031);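 further: cellular ATP luminescence as a viability measure; series mostly up to about 58 µM; nearly all actives have a fitted effect of over 70% in size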
Outline: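 Luminescent ATP read-out (CellTiter-Glo) after 24 h compound exposure of native S16 rat Schwann cells at 37 °C. Signals were normalized between cell-free wells and DMSO-treated cells, set as 0% activity.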

[2] = S16 Schwann cell PMP22 intronic element firefly luciferase assay (AID 624032); further: series mostly up to about 58 µM; nearly all actives have a fitted effect of over 30% in size
Outline: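 Rat S16 Schwann cells stably carrying a PMP22 intronic element-driven Fluc reporter were seeded overnight, then exposed to compounds for 24 h at 37 °C. Luminescence was normalized to PTC124 (positive control) and DMSO (0% activity).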

[3] = S16 Schwann cell PMP22 intronic element beta-lactamase assay (AID 624044; calls by dose curve; further: nearly all actives have a fitted effect of over 15% in size)
Outline: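 Rat S16 Schwann cells with beta-Lac driven by a PMP22 intronic element, compound-treated 24 h at 37 °C. LiveBLAzer FRET B/G read: 460 nm normalized to potassium clavulanate vs DMSO; 535 nm FRET as viability; concentration-effect curves classified.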

[4] = qHTS Assay for Identifying Gametocytocidal Compounds (AID 743244);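 further: actives lower the fluorescent signal which means gametocytes are killed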; conditions: P. falciparum 3D7 stage III-V gametocytes, alamarBlue, 72 h; max response: active compounds read low
Outline: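 In this qHTS viability screen, late-stage 3D7 gametocytes are incubated with compound for 72 h, then with alamarBlue for 24 h; reduced resorufin fluorescence marks killing.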

[5] = qHTS assay for small molecule agonists of the antioxidant response element (ARE) signaling pathway (AID 651741; active means well fitted activation curve with a large enough effect in the signal ratio; the % refers to the signal ratio; further: potency means the concentration at half of the fitted maximal effect)
Outline: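 ARE-bla HepG2 cells (beta-lactamase reporter under ARE control) were plated at 2,000 cells/well, preincubated 5 h at 37 C/5% CO2, then treated with DMSO-dissolved compounds for 16 h at 37 C; LiveBLAzer B/G FRET substrate added, fluorescence read after 2 h at room temperature.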

[6] = qHTS assay for small molecule activators of the p53 signaling pathway (AID 651743; active means well fitted activation curve with a large enough effect in the signal ratio, not every such curve was filed as active; the % refers to the signal ratio; further: series mostly up to about 92 µM); conditions: HCT-116 p53RE-bla, beta-lactamase FRET ratio, 16 h; active compounds read high
Outline: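 p53RE-bla HCT-116 cells with a stably integrated beta-lactamase reporter under p53 response elements were plated, rested 5 hours at 37 C/5% CO2, then exposed to compounds in DMSO for 16 hours at 37 C. LiveBLAzer B/G FRET substrate was read after 2 hours at room temperature.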

[7] = qHTS assay for small molecule activators of the nuclear factor-kappa B (NF-kB) signaling pathway (AID 651749; active means well fitted activation curve with a large enough effect in the signal ratio; the % refers to the signal ratio; further: series mostly up to about 77 µM); conditions: NF-kB-bla ME-180 cells, beta-lactamase FRET ratio, 16 h; active compounds read high
Outline: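 ME-180 cells stably carrying a beta-lactamase reporter under an NF-kB response element were exposed to compound or DMSO vehicle for 16 hr at 37C, 5% CO2. Pathway activation was read by FRET, since reporter expression disrupts FRET.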

[8] = biological target: Tumor necrosis factor (Homo sapiens) (UniProt P01375); experiment: qHTS assay to identify small molecules that stimulate Tumor Necrosis Factor-alpha (TNF-alpha) secretion (AID 651757; active means well fitted curve in the direction sought with a large enough effect in the signal ratio; the % refers to the signal ratio)
Outline: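 THP-1 cells were exposed to compounds for 17 hrs at 37 C, after which secreted TNF-alpha was measured by homogeneous HTRF (TR-FRET) using cryptate- and XL665-labeled anti-TNF-alpha antibodies, read after 3 hr at room temperature.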

[9] = biological target: Peroxisome proliferator-activated receptor alpha (Homo sapiens) (UniProt Q07869); experiment: qHTS assay for small molecule agonists of the peroxisome proliferator-activated receptor alpha (PPARalpha) signaling pathway (AID 651778); conditions: PathHunter PPARalpha complementation, chemiluminescence, 6 h; active compounds read high
Outline: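 Cells plated at 2,000/well and held overnight at 37 C, 5% CO2, then compound added by pin tool for 6 hr; after PathHunter detection reagent and 60 min at room temperature, chemiluminescence from enzyme complementation was read.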

[10] = biological target: Nuclear receptor ROR-gamma (Homo sapiens) (UniProt P51449); experiment: qHTS assay for small molecule antagonists of the retinoid-related orphan receptor gamma (ROR-gamma) signaling pathway (AID 651802); further: series mostly up to about 92 µM; nearly all actives have a fitted effect of over 60% in size
Outline: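 CHO cells carrying TET-inducible ROR-gamma and an ROR response element–luciferase reporter were exposed to compound, then induced with doxycycline. After 16hr at 37C, luminescence was read; lower signal indicates antagonism.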

[11] = qHTS assay for small molecule agonists of the antioxidant response element (ARE) signaling pathway measured by Nrf2-dependant transcriptional activity (AID 720636; active means well fitted curve in the direction sought with a large enough effect in the repeat runs; an effect the other way counts as inactive or inconclusive;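 further: HepG2 cells with an ARE-driven luciferase reporter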)
Outline: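 Cells: ARE-luc HepG2 with Nrf2-responsive luciferase. Medium contained 1% dialyzed FBS. Compound exposure lasted 16 hr at 37 C and 5% CO2, followed by ONE-Glo luciferase detection.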

[12] = qHTS assay for small molecule agonists of the antioxidant response element (ARE) signaling pathway measured by Nrf2-dependant transcriptional activity - cell viability counter screen (AID 720653; active means well fitted curve in the direction sought with a large enough effect in the repeat runs; an effect the other way counts as inactive or inconclusive); conditions: ARE-bla HepG2 viability, CellTiter-Glo ATP luminescence, 16 h; active compounds read low
Outline: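 ARE-bla HepG2 cells (2,000/well) rested 5 hrs at 37C/5% CO2, then exposed to compounds in DMSO for 16 hrs. Viability was read in the same wells as intracellular ATP by luminescence, 30 min at room temperature after reagent addition.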

[13] = qHTS assay for cell viability of HEK293 cells (AID 743288); conditions: ATP luminescence (CellTiter-Glo), 18 h, active compounds read low; further: nearly all actives have a fitted effect of over 50% in size
Outline: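 The Tox21 protocol used parental HEK293 cells treated for 18 h at 37 C with compounds delivered by pintool; ATP-coupled luminescence after 30 min at room temperature gave viability.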

[14] = qHTS assay for cell viability of the p53RE-bla HCT-116 cell line (AID 743292); further: nearly all actives have a fitted effect of over 55% in size
Outline: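 HCT-116 p53RE-bla cells seeded 4,000/well; 5 h at 37 C; compound (DMSO) added; 16 h at 37 C; CellTiter-Glo added, 30 min RT; luminescence read.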

[15] = qHTS assay for small molecule disruptors of the mitochondrial membrane potential - 1 hr assay (AID 651754; calls by dose curve; further: nearly all actives have a fitted effect of over 35% in size)
Outline: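 HepG2 cells, attached overnight at 37C, were exposed to compound or DMSO vehicle for 1 hr at 37C, 5% CO2, then stained with Mito-MPS dye for 30 min. Red aggregate versus green monomer fluorescence reports membrane potential.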

[16] = qHTS assay for small molecule disruptors of the mitochondrial membrane potential - 5 hr assay (AID 651755; calls by dose curve; further: nearly all actives have a fitted effect of over 40% in size)
Outline: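 HepG2 cells, attached overnight at 37C, were exposed to compound or DMSO for 5 hr at 37C, 5% CO2. Mito-MPS dye was then added for 30 min, and fluorescence read at 490/535 nm (monomers) and 540/590 nm (aggregates).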

[17] = qHTS assay for environmental chemicals that activate the Aryl hydrocarbon Receptor (AhR) signaling pathway (AID 651777); conditions: 1A2-DRE human hepatoma cells, luciferase, 24 h; active compounds read high; further: nearly all actives have a fitted effect of over 15% in size
Outline: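 1A2-DRE human hepatoma reporter line; 1,200 cells/well; cmpd or DMSO 24 h, 37 C/5% CO2; One-Glo 30 min RT; luciferase lum.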

[18] = qHTS assay to identify small molecules that stimulate interleukin-8 (IL-8) secretion (AID 651758; active means well fitted activation curve with a large enough effect in the signal ratio; the % refers to the signal ratio)
Outline: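 THP-1, 2000 cells/well; cpd 16 h, 37 C; add cryptate + XL665 anti-IL-8 Abs; RT 1-3 h; TR-FRET read.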

Sequence of Nuclear receptor ROR-gamma (Homo sapiens) (P51449 whole entry, looked up): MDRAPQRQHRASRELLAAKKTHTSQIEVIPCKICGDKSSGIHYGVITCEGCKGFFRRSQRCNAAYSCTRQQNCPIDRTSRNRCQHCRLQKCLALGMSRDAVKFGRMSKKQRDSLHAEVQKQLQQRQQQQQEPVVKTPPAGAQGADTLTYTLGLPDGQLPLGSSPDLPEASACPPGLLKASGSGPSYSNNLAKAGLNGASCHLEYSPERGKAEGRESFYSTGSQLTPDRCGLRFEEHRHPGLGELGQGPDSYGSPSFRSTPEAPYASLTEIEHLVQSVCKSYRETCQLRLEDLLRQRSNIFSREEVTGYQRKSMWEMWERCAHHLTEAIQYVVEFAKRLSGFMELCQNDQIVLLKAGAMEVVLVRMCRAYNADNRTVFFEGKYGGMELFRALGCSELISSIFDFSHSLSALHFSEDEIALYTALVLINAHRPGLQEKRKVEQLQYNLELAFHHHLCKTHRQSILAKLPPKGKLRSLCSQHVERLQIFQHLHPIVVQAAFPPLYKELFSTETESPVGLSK
Sequence of Peroxisome proliferator-activated receptor alpha (Homo sapiens) (Q07869 whole entry, looked up): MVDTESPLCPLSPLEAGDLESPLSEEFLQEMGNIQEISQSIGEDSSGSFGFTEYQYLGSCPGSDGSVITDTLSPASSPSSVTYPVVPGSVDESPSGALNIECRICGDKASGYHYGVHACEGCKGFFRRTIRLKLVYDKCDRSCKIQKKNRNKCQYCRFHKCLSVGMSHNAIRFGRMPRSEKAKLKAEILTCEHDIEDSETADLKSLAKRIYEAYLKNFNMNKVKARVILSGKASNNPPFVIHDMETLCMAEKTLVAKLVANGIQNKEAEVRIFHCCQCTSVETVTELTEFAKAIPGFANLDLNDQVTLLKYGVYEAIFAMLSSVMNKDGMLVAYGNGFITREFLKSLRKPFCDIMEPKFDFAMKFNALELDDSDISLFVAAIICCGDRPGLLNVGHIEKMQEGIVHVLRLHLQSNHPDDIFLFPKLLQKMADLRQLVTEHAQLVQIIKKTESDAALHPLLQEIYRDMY
Sequence of Tumor necrosis factor (Homo sapiens) (P01375 whole entry, looked up): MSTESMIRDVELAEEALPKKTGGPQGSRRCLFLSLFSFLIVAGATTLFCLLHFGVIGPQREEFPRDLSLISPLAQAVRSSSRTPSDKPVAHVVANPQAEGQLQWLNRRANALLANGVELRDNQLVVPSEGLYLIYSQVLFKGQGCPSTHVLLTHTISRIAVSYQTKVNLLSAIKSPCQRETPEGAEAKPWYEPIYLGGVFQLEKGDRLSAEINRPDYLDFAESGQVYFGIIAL

Q: For `CCCOC(=O)c1ccc(N)cc1`, which outcome [1] is on record?
A: inactive

Q: And the Potency [2]?
A: inactive

Q: And the outcome [3]?
A: inactive

Q: And the max response [4]?
A: -6.49%

Q: Which outcome [1] does the source give for `CCN1CC(CCN2CCOCC2)C(c2ccccc2)(c2ccccc2)C1=O` (stereo not given) here?
A: inactive

Q: What about the Potency [2] of the same molecule?
A: inactive

Q: And the outcome [3]?
A: inactive

Q: What about the max response [4] of the same molecule?
A: 3.23%

Q: Which results are given for `O=C1C(c2[nH]c3ccccc3c2O)=Nc2ccccc21`?
A: outcome [1]: inactive; Potency [2]: inactive; outcome [3]: inactive; Potency [5]: 47.3 µM (active); activation [6]: -4.39%; activation [7]: -0.0626%; outcome [8]: inactive; max response [9]: -5.35%; outcome [10]: inactive; outcome [11]: inactive; max response [12]: -0.733%; max response [13]: 1.4%; outcome [14]: inactive

Q: Which results are given for `Cc1ccc(S(=O)(=O)NC(=O)NC2CCCCCCC2)cc1`?
A: outcome [1]: inactive; Potency [2]: inactive; outcome [3]: inactive; max response [4]: 5.01%

Q: For `Cc1cc(O)cc(C)c1Cl`, which outcome [1] is on record?
A: inactive

Q: What about the Potency [2] of the same molecule?
A: inactive

Q: And the outcome [3]?
A: inactive

Q: What about the Potency [5] of the same molecule?
A: 10.9 µM (active)

Q: What about the activation [7] of the same molecule?
A: -0.418%

Q: What about the max response [9] of the same molecule?
A: -0.107%

Q: And the outcome [11]?
A: inactive

Q: And the max response [12]?
A: 0.227%

Q: What about the max response [4] of the same molecule?
A: -2.6%

Q: And the max response [13]?
A: -9.96%

Q: What about the outcome [14] of the same molecule?
A: inactive

Q: Which outcome [1] does the source give for `NC(=O)CC[C@@H](N)C(=O)O` here?
A: inactive

Q: And the Potency [2]?
A: inactive

Q: And the outcome [3]?
A: inactive

Q: What about the max response [4] of the same molecule?
A: -2.82%

Q: For `CC(=O)Oc1cccc(O)c1`, which outcome [1] is on record?
A: inactive

Q: And the Potency [2]?
A: inactive

Q: What about the outcome [3] of the same molecule?
A: inactive

Q: What about the max response [4] of the same molecule?
A: 2.07%

Q: For `CCN(CC)CC1CCCCN1CC(=O)N1c2ccccc2C(=O)Nc2cccnc21` (stereo not given), which outcome [1] is on record?
A: inactive

Q: And the Potency [2]?
A: inactive

Q: And the outcome [3]?
A: inactive

Q: What about the max response [4] of the same molecule?
A: 3.31%

Q: What does the source list for `Nc1ccc(S(=O)(=O)c2ccc(N)cc2)cc1`?
A: outcome [1]: inactive; Potency [2]: inactive; outcome [3]: inactive; Potency [5]: inactive; activation [6]: -4.8% and 0.655%; activation [7]: 2.3% and -6.03%; Potency [15]: inactive; Potency [16]: inactive; activation [17]: -1.52% and 0.0487%; max response [9]: -8.33% and -0.873%; outcome [10]: inactive; outcome [11]: inactive; max response [12]: -3.28% and -10.9%; max response [4]: -3.88%; max response [13]: -5.62% and -11.7%; outcome [14]: inactive

Q: Which results are given for `CCCCOC(=O)c1ccc(N)cc1`?
A: outcome [1]: inactive; Potency [2]: inactive; outcome [3]: inactive; activation [6]: -1.05%; activation [7]: -0.245%; Potency [15]: inactive; Potency [16]: inactive; outcome [8]: inactive; outcome [18]: inactive; activation [17]: 13%; max response [9]: -1.13%; outcome [10]: inactive; max response [12]: -19.9%; max response [4]: -1.98%; max response [13]: 3.29%; outcome [14]: inactive

From PubChem BioAssay (NCATS)
